# Results: PubChem BioAssay (NCI)
# This is part of a sample that, as a whole, favours compounds with a hit. Of some 83,000 tested, about 20% had one in any assay.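 Cell lines were cultured in 96-well plates, exposed to a single compound concentration, and assessed for percent growth 48 hours later.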 A number with no mark means an inactive call. Active and inactive are the calls of the source. How the source made its calls: active means growth percent below 10; inactive means the rest.
# How the values were obtained:
# Assay in all cases: NCI-60 one-dose screen, 48 h (100 = growth as untreated, 0 = no growth, -100 = all killed)
# NCI-H23 lung = system: NCI-H23 lung
# NCI-H226 lung = system: NCI-H226 lung
# HOP-62 NSCLC = system: HOP-62 NSCLC
# NCI-H460 lung = system: NCI-H460 lung
# HOP-92 NSCLC = system: HOP-92 NSCLC
# 786-0 renal = system: 786-0 renal
# COLO 205 colon = system: COLO 205 colon
# DU-145 prostate = system: DU-145 prostate
# K-562 leukemia = system: K-562 leukemia
# MALME-3M melanoma = system: MALME-3M melanoma
# MDA-MB-231 breast = system: MDA-MB-231 breast
# RXF 393 renal = system: RXF 393 renal
# SF-268 CNS = system: SF-268 CNS
# SF-295 CNS = system: SF-295 CNS
# SF-539 CNS = system: SF-539 CNS
# UACC-257 melanoma = system: UACC-257 melanoma
smiles,measurement,setting,value
COc1cccc2c1C(=O)c1c(O)c3c(c(O)c1C2=O)C[C@@](O)(C(=O)CO)C[C@@H]3OC1CC(N)C(O)C(C)O1 (some centres not stated),growth,NCI-H23 lung; 0.0025 µM,90%
same,growth,NCI-H23 lung; 1 µM,28.2%
same,growth,NCI-H23 lung; 2.5 µM,33.1%
same,growth,NCI-H23 lung; 10 µM,33.3%
same,growth,NCI-H226 lung; 0.0025 µM,84%
same,growth,NCI-H226 lung; 2.5 µM,23.1%
same,growth,NCI-H226 lung; 10 µM,-18.3% (active)
same,growth,HOP-62 NSCLC; 0.0025 µM,88.3%
same,growth,HOP-62 NSCLC; 2.5 µM,31.5%
same,growth,HOP-62 NSCLC; 10 µM,6.93% (active)
same,growth,NCI-H460 lung; 0.0025 µM,73.4%
same,growth,NCI-H460 lung; 1 µM,-31.1% (active)
same,growth,NCI-H460 lung; 2.5 µM,9.19% (active)
same,growth,NCI-H460 lung; 10 µM,0.571% (active)
same,growth,HOP-92 NSCLC; 0.0025 µM,85.2%
same,growth,HOP-92 NSCLC; 2.5 µM,51%
same,growth,HOP-92 NSCLC; 10 µM,-22.8% (active)
same,growth,786-0 renal; 0.0025 µM,84.4%
same,growth,786-0 renal; 1 µM,-14.3% (active)
same,growth,786-0 renal; 2.5 µM,26.8%
same,growth,786-0 renal; 10 µM,4.5% (active)
same,growth,COLO 205 colon; 0.0025 µM,85.8%
same,growth,COLO 205 colon; 1 µM,53.8%
same,growth,COLO 205 colon; 2.5 µM,56.7%
same,growth,COLO 205 colon; 10 µM,-47.4% (active)
same,growth,DU-145 prostate; 2.5 µM,-33.2% (active)
same,growth,DU-145 prostate; 10 µM,13.2%
same,growth,K-562 leukemia; 0.0025 µM,107%
same,growth,K-562 leukemia; 1 µM,32.8%
same,growth,K-562 leukemia; 2.5 µM,28.1%
same,growth,K-562 leukemia; 10 µM,2.13% (active)
same,growth,MALME-3M melanoma; 0.0025 µM,79.3%
same,growth,MALME-3M melanoma; 1 µM,-17.2% (active)
same,growth,MALME-3M melanoma; 2.5 µM,30%
same,growth,MALME-3M melanoma; 10 µM,-80.1% (active)
same,growth,MDA-MB-231 breast; 0.0025 µM,124%
same,growth,MDA-MB-231 breast; 1 µM,71%
same,growth,MDA-MB-231 breast; 2.5 µM,82.1%
same,growth,MDA-MB-231 breast; 10 µM,3.79% (active)
same,growth,RXF 393 renal; 0.0025 µM,107%
same,growth,RXF 393 renal; 10 µM,-28.5% (active)
same,growth,SF-268 CNS; 0.0025 µM,97%
same,growth,SF-268 CNS; 1 µM,41%
same,growth,SF-268 CNS; 2.5 µM,16.7%
same,growth,SF-268 CNS; 10 µM,-4.32% (active)
same,growth,SF-295 CNS; 0.0025 µM,95.8%
same,growth,SF-295 CNS; 1 µM,2.06% (active)
same,growth,SF-295 CNS; 2.5 µM,-1.94% (active)
same,growth,SF-295 CNS; 10 µM,-27.6% (active)
same,growth,SF-539 CNS; 0.0025 µM,97.1%
same,growth,SF-539 CNS; 1 µM,36.5%
same,growth,SF-539 CNS; 2.5 µM,32.3%
same,growth,SF-539 CNS; 10 µM,-50.3% (active)
same,growth,UACC-257 melanoma; 0.0025 µM,90%
same,growth,UACC-257 melanoma; 1 µM,28.3%
same,growth,UACC-257 melanoma; 2.5 µM,42.8%
same,growth,UACC-257 melanoma; 10 µM,3.46% (active)
